“And” between values parts separate entries of the source, which are not always exact repeats. Equal values may be shown once. Results filed as inconclusive are left out. A number with no mark means an inactive call. Calls come from the whole dose curve. Residues, ends and D or L forms follow the SMILES beside them.
What follows are compounds tested against Bile acid receptor (Homo sapiens) (UniProt Q96RI1) (assay: qHTS assay for small molecule agonists of farnesoid X receptor signaling (AID 588527; note: series mostly up to about 77 µM)). Details: HEK293T FXR-UAS-bla, beta-lactamase ratio, 16 h; hits give high values.
Sequence of Bile acid receptor (Homo sapiens) (Q96RI1 whole entry, looked up): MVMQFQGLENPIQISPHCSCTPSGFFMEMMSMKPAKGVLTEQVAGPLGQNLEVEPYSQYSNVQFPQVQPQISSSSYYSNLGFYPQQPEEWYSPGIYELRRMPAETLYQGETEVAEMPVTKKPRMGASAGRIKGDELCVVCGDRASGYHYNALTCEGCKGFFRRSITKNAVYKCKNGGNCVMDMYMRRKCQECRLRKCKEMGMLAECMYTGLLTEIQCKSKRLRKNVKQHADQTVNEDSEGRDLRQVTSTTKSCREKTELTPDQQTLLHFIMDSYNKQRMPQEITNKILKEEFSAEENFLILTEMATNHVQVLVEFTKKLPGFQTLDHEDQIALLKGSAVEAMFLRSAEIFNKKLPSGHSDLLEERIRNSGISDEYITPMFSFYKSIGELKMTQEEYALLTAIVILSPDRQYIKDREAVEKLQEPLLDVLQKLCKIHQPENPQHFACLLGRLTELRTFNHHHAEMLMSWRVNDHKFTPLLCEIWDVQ
Source text: NIH Chemical Genomics Center [NCGC] U.S. Environmental Protection Agency [EPA] National Institutes of Environmental Health Sciences [NIEHS] National Toxicology Program [NTP] NCGC Assay Overview The farnesoid-X-receptor (FXR), a nuclear hormone receptor is highly expressed in liver, intestine, kidney and adrenal cortex. Natural ligands of FXR are the bile acids (Cholic acid, Chenodeoxy cholic acid etc). It is an important regulator of diverse metabolic pathways, including the bile acid homeostasis, lipid and glucose metabolisms. FXR regulates the expression of target genes by binding either as a monomer or as a heterodimer with RXR (retinoid X receptor). As FXR regulates a large number of target genes involved in bile acid, lipoprotein and glucose metabolisms, it is a potential pharmacological target for bile acid and lipid disorders. Thus screening environmental chemicals on FXR signaling can be used for the studies focused on metabolic syndrome, hepatic and intestinal toxicity etc.
NCGC Assay Protocol Summary Using a beta-lactamase reporter-gene under control of Farnesoid X receptor (FXR) response element, a cell-based assay [GeneBLAzer FXR-UAS-bla assay developed by Invitrogen] was used to measure FXR ligands signaling. GeneBLAzer FXR-UAS-bla HEK293T cells were used with assay medium containing 10% dialyzed FBS. The assay was performed in clear bottom black Greiner 1536-well plates. Chenodeoxycholic acid and Guggulsterone were used in the screen as agonist and antagonist positive controls respectively. Library compounds were measured for their ability to stimulate the reporter gene activity. Compounds were screened in a titration series in 1536-well format. […] Data was normalized relative to Chenodeoxycholic acid control (100 uM, 100%), and DMSO only wells (basal, 0%). Concentration-response titration points for each compound were fitted to the Hill equation yielding concentrations of half-maximal stimulation (EC50) and maximal response (efficacy) values. qHTS protocol for FXR beta-lactamase assay in agonist mode [Step] [Parameter] [Value] [Description] 1. Reagent; 6 uL; 5000 cells/well 2. Incubation; 37 C for 5-7 hrs 3. Compounds; 23 nL; 0.59 nM to 92 uM 4. Controls (Chenodeoxycholic acid); 23 nL, - One column with dose response, start 200 uM, 1:2 dilutions in duplicates - Final concentrations of 100 uM and 60 uM in two columns 5. Incubation; 37 C for 16 hrs 6. Detection reagent; 1 uL of CCF4-dye 7. Incubation; RT for 2 hrs 8. Detection; Fluorescence; Envision plate reader

SMILES | activation
Cc1cc(C)nc(NS(=O)(=O)c2ccc(N)cc2)n1 | 1.04% and -0.0754%
COc1c2occc2cc2ccc(=O)oc12 | 0.341% and 4.08%
O=C(c1ccccc1)c1ccccc1 | -1.37% and -0.544%
NC(=O)c1ccccc1O | -3.79%
Nc1nc(Cl)nc2c1ncn2[C@H]1C[C@H](O)[C@@H](CO)O1 | -0.12%
Cc1cc(=O)n(-c2ccccc2)n1C | 1.08%
CC(C)(C)CC(C)(C)c1ccc(OCCOCC[N+](C)(C)Cc2ccccc2)cc1 | -1.62%
COC(=O)[C@H](Cc1ccccc1)NC(=O)[C@@H](N)CC(=O)O (H-Asp-Phe-OMe) | -0.395% and 1.51%
O=C(O)c1cc(-c2ccccc2)nc2ccccc12 | -1.96%
Cc1cc(NS(=O)(=O)c2ccc(N)cc2)no1 | -1.53%
S=P(N1CC1)(N1CC1)N1CC1 | 4.46%
Cc1noc(NS(=O)(=O)c2ccc(N)cc2)c1C | 1.48%
CC(=O)O[C@]1(C(C)=O)CC[C@H]2[C@@H]3C[C@H](C)C4=CC(=O)CC[C@]4(C)[C@H]3CC[C@@]21C | 0.881%
CCCCCCCC(=O)OCC(COC(=O)CCCCCCC)OC(=O)CCCCCCC | -2.1%
COc1ccc(C(=O)c2ccccc2)c(O)c1 | -3.45% and -6.15%
Clc1ccc(C(c2ccc(Cl)cc2)C(Cl)(Cl)Cl)cc1 | 4.82%
CC(=O)c1ccc(S(=O)(=O)NC(=O)NC2CCCCC2)cc1 | -2.29% and -1.81%
Cn1c(=O)c2[nH]cnc2n(C)c1=O | 0.492%
NCCNCCNCCN | -3.81%
CN1C[C@H](C(=O)N[C@]2(C)O[C@@]3(O)[C@@H]4CCCN4C(=O)[C@H](Cc4ccccc4)N3C2=O)C=C2c3cccc4[nH]cc(c34)C[C@H]21 | 2.53%

SMILES | activation
Cc1cc(=O)[nH]c(=S)[nH]1 | 0.173%
CCCc1c(OCCCCc2nn[nH]n2)ccc(C(C)=O)c1O | 7.75%
CC(=O)N1CCN(c2ccc(OC[C@H]3CO[C@](Cn4ccnc4)(c4ccc(Cl)cc4Cl)O3)cc2)CC1 | -1.01%
CC(O)C(=O)O (stereo not given) | -0.922%
c1ccc2sc(SSc3nc4ccccc4s3)nc2c1 | 4.39%
COC(=O)C(c1ccccc1)C1CCCCN1 (stereo not given) | -2.4%
CCOC(=O)c1ccc(O)cc1 | 0.927%
CC12CCC(CC1)C(C)(C)O2 | -0.483%
O=C1c2ccccc2C(=O)C1C(=O)C(c1ccccc1)c1ccccc1 | -2.98%
C[C@]12CCC(=O)C=C1CC[C@@H]1[C@@H]2CC[C@]2(C)C(=O)CC[C@@H]12 | -2.26%
O=C(O)CCCCC(=O)O | -1.88%
CC(O)CN(CCN(CC(C)O)CC(C)O)CC(C)O (stereo not given) | 0.352%
CC(C)=CCC/C(C)=C/CO | 0.54%
Cc1ncc(CO)c(CO)c1O | -0.349%
Oc1cccc(O)c1 | -2.84%
CCCCOC(=O)CC(CC(=O)OCCCC)(OC(C)=O)C(=O)OCCCC | 1.49%
CC(=O)O[C@H]1C(=O)[C@@]2(C)[C@H]([C@H](OC(=O)c3ccccc3)[C@]3(O)C[C@H](OC(=O)[C@H](O)[C@@H](NC(=O)c4ccccc4)c4ccccc4)C(C)=C1C3(C)C)[C@]1(OC(C)=O)CO[C@@H]1C[C@@H]2O | 3.09%
O=C(O)CCCc1ccc(N(CCCl)CCCl)cc1 | -2.97% and 0.833%
O=C(O)Cc1cccc2ccccc12 | -0.869% and 1.54%
CN=C(NC#N)NCCSCc1nc[nH]c1C | 1.62%

Reference: PubChem BioAssay (NCATS)
